# Laboratory results from PubChem BioAssay (NCATS).
# Results filed as inconclusive are left out. The source made the active and inactive calls. Calls follow the shape of the dose curve; as a rule, active = well fitted cell-killing curve with a large enough effect; inconclusive = small, poorly fitted or top-dose-only effect, or effect the other way; inactive = no such curve, though single readings can be large or run the other way.
# Experiment: Quantitative High-Throughput drug screen in 47 multiple myeloma cell lines against the NCATS MIPE library collection: OPM2_DSMZ cell viability assay (AID 1919872); also: nearly all actives have a fitted effect of over 30% in size
# Details: OPM2 myeloma viability, CellTiter-Glo ATP luminescence, 48 h; series mostly up to 45.8 µM
# Method in brief: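 Viability readout: CellTiter-Glo luminescence following 5 min room-temperature incubation with reagent. Prior exposure: 48 h, 37C, humidified 5% CO2, 500 cells per well.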
# Potency is read from the fitted curve at half-maximal effect.
row,SMILES,Potency
1,C[C@]12COC(=O)C[C@@H]1CC[C@@H]1[C@H]2CC[C@@]2(C)[C@H]1CC[C@]2(C)O,inactive
2,C=C[C@@H]1CN2CCC1C[C@@H]2[C@@H](O)c1ccnc2ccccc12 (some centres not stated),20900 nM (active)
3,CC1=C(O)C(=O)C=C2C1=CC=C1[C@@]2(C)CC[C@@]2(C)[C@@H]3C[C@](C)(C(=O)O)CC[C@]3(C)CC[C@]12C,833 nM (active)
4,CCN1CCN(C(=O)Cc2ccc(Nc3ncc(F)c(Nc4ccc(C(=O)Nc5ccccc5Cl)cc4)n3)cc2)CC1,6620 nM (active)
5,O=S(=O)(F)Cc1ccccc1,inactive
6,CC(C)[C@]12O[C@@H]1[C@@H]1O[C@]13[C@]1(O[C@H]1C[C@@H]1C4=C(CC[C@@]13C)C(=O)OC4)[C@H]2O,inactive
7,O=c1[nH]c2ccccc2n1C1CCN(Cc2ccc(-c3[nH]c4cc5ncnc5cc4nc3-c3ccccc3)cc2)CC1,18700 nM (active)
8,CCCC[N+]1(C)[C@H]2CC(OC(=O)[C@H](CO)c3ccccc3)C[C@H]1[C@H]1O[C@H]12 (some centres not stated),inactive
9,O=C(Nc1ccncc1)C(=O)c1cn(Cc2ccc(Cl)cc2)c2ccccc12,105 nM (active)
10,CSCC[C@@H](NC(=O)[C@@H](Cc1ccccc1)NC(=O)CNC(=O)CNC(=O)[C@@H](N)Cc1ccc(O)cc1)C(=O)O,inactive
11,COCC1(CO)C(=O)C2CCN1CC2 (configuration not stated),11800 nM (active)
12,c1ccc2c(CN3CCNCC3)cccc2c1,inactive
13,CCc1c(C(=O)C(N)=O)c2c(OCC(=O)O)cccc2n1Cc1ccccc1,inactive
14,COc1ccc2c(c[n+](C)c3c4cc5c(cc4ccc23)OCO5)c1OC,9350 nM (active)
15,COc1cccc2c1[C@]13CCN(CC4CC4)[C@H](C2)[C@]1(OC)CCC(=O)C3,inactive
16,Cc1[nH]nc2ccc(-c3cncc(OC[C@@H](N)Cc4c[nH]c5ccccc45)c3)cc12,14800 nM (active)
17,CC(C)(O)C=CC(=O)[C@](C)(O)[C@H]1[C@H](O)C[C@]2(C)[C@@H]3CC=C4[C@@H](C=C(O)C(=O)C4(C)C)[C@]3(C)C(=O)C[C@@]12C,132 nM (active)
18,CC[C@@H]1[C@@H](C)O[C@@](O)([C@@H](C)[C@H](O)[C@H](C)[C@H]2OC(=O)C=CC=C[C@@H](C)[C@@H]([C@@H](C)[C@@H](O)[C@H](C)[C@@]3(O)C[C@H](O[C@H]4C[C@H](O)[C@H](O)[C@H](C)O4)[C@H](CC)[C@@H](C)O3)OC(=O)C=CC=C[C@@H]2C)C[C@H]1O[C@H]1C[C@H](O)[C@H](O)[C@H](C)O1,372 nM (active)
19,CC[C@@]1(O)C(=O)OCc2c1cc1n(c2=O)Cc2cc3ccccc3nc2-1,743 nM (active)
20,CCOC(=O)Nc1ccc(NCc2ccc(F)cc2)cc1N,inactive
21,C[C@@H]1O[C@@H](O[C@@H]2C=C3CC[C@@H]4[C@@H](CC[C@]5(C)[C@H](c6ccc(=O)oc6)CC[C@@]45O)[C@@]3(C)CC2)[C@H](O)[C@H](O)[C@H]1O,9.3 nM (active)
22,CC=C(C)C(=O)O[C@H]1C(C)=C2[C@@H]3OC(=O)[C@@](C)(O)[C@@]3(O)[C@@H](OC(=O)CCC)C[C@](C)(OC(C)=O)[C@@H]2[C@@H]1OC(=O)CCCCCCC,33.2 nM (active)
